# From PubChem BioAssay AID2718 (Broad Institute, 2010)
# Out of some 320,000 compounds screened, about 480 (0.15%) were called active. Not shown: some 1% with an inconclusive outcome. No stated cut-off is given here; in the data, active means inhibition above about 26% (passing the limit was not always enough); inconclusive means no clear call, values can overlap the other calls. The list comes from a sample in which actives are over-represented; it also holds similar structures and randomly drawn compounds.
# Biological target: Histone deacetylase 3 (Homo sapiens) (UniProt O15379)
# Sequence (O15379 whole entry, looked up): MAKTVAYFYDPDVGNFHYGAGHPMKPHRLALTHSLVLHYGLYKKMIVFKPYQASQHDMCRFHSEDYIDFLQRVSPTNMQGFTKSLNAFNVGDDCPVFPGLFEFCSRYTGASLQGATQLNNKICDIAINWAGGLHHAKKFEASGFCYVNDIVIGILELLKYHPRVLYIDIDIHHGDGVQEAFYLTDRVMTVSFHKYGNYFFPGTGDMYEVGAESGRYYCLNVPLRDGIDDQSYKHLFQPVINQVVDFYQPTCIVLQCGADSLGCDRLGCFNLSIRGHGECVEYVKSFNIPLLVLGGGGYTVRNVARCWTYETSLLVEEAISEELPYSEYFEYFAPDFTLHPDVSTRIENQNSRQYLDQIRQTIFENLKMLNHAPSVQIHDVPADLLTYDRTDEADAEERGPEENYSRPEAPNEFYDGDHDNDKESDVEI
# Assay: HDAC3 deacetylase inhibitors, primary screen, biochemical, fluorescence, cell-free homogeneous (AID 2718)
# Conditions: recombinant HDAC3, fluorogenic peptide/trypsin coupled, at 8.3 µM, stronger effect = higher value
row,SMILES,inhibition
1,COc1ccccc1-n1nnnc1SCC(=O)NC(=O)Cc1ccccc1,-1.86% (inactive)
2,COc1ccc(C(=O)n2nc(-c3ccc(Cl)cc3)nc2N)cc1OC,13.1% (inactive)
3,O=C(Nc1ccccc1F)c1ccc(S(=O)(=O)N2CCCCCC2)cc1,7.14% (inactive)
4,O=C(OCC(=O)N1CCCCC1)c1ccc(OC(F)(F)F)cc1,-7.06% (inactive)
5,CCCCN(C(=O)C1CCC1)c1c(N)n(Cc2ccccc2)c(=O)[nH]c1=O,-3.39% (inactive)
6,COc1ccccc1C(=O)OCC(=O)Nc1cccc(S(=O)(=O)NC2=NCCCCC2)c1,-6.85% (inactive)
7,CC(OC(=O)c1cc2ccccc2[nH]1)C(=O)N(C)c1ccccc1 (centres undefined),-8.32% (inactive)
8,COc1cc(OC)cc(-c2cc3ccc(F)cc3cn2)c1,5.76% (inactive)
9,C=CC[C@@H](CC(=O)N[C@@H](CO)Cc1ccccc1)C(=O)NCCOC(=O)[C@@H](CC=C)CC(=O)OC(C)(C)C,0.71% (inactive)
10,CN(c1ccccc1)S(=O)(=O)c1cc(C(=O)N2CCN(c3ncccn3)CC2)ccc1Cl,5.51% (inactive)
11,O=C1N[C@@H](c2ccccc2)COC(=O)[C@H](Cc2ccc(F)cc2)C/C=C\C[C@@H]1CC(=O)N(CCO)Cc1ccccc1,8.45% (inactive)
12,CNS(=O)(=O)c1cccc(C(=O)OCC(=O)N2c3ccccc3NC(=O)C2(C)C)c1,4.33% (inactive)
13,O=C(Nc1ncccc1O)c1ccc(S(=O)(=O)N2CCCC2)cc1,72.1% (active)
14,Cn1c(NC(=O)c2ccccc2)nc2ccccc21,9.99% (inactive)
15,O=C(Nc1cc(S(=O)(=O)Nc2ccc(Cl)cc2)ccc1O)c1ccc(F)cc1F,8.91% (inactive)
16,CCOC(=O)c1ccc(N2C(=O)CC(N(C)Cc3ccccc3)C2=O)cc1 (centres undefined),-1.1% (inactive)
17,CCOC(=O)C1CCN(CCC(=O)Nc2cccc(C)c2)CC1,1.84% (inactive)
18,O=C(COC(=O)c1cccnc1Cl)NC12CC3CC(CC(C3)C1)C2,-0.423% (inactive)
19,O=C(N=C1SC2CS(=O)(=O)CC2N1c1ccccc1)c1ccccc1 (centres undefined),3.67% (inactive)
20,COc1ccc2nc3n(c(=O)c2c1)-c1ccc(Cl)cc1C(=O)NC3Cc1ccccc1 (centres undefined),-1.2% (inactive)
21,CC(=O)Nc1ccc(S(=O)(=O)NCCC(=O)N2CCN(c3ccccc3Cl)CC2)cc1,-4.42% (inactive)

row,SMILES,inhibition
1,COc1ccc(-c2n[nH]c(C)c2-c2ccccc2OC)c(O)c1,-1.09% (inactive)
2,CSCCC(NC(=O)c1ccco1)C(=O)NCCc1ccc(F)cc1 (centres undefined),-4.83% (inactive)
3,CC1(C)CC[C@@]2(C(=O)O)C(C1)C1=CCC3[C@@]4(C)CC[C@H](O)C(C)(C)C4CC[C@@]3(C)[C@]1(C)C[C@H]2O (some centres undefined),-0.0116% (inactive)
4,Cc1ccc(-c2nc(-c3cccnc3)sc2CC(=O)Nc2ccc(C)c(Cl)c2)cc1,6.66% (inactive)
5,O=C(C1=C[C@H](c2ccc(C(F)(F)F)cc2)C[C@H](OCc2ccc(CO)cc2)O1)N1CCN(Cc2ccccc2)CC1,33.5% (active)
6,CCOc1cc2c(cc1OCC)C(C(=O)O)C(c1ccc(OC)c(O)c1)N(C)C2=O (centres undefined),-1.3% (inactive)
7,O=C(CNC(=O)c1ccccc1F)OCC(=O)c1c[nH]c2ccccc12,1.43% (inactive)
8,C=CCC[C@H](Cc1ccc(F)cc1)C(=O)OC[C@H](C)NC(=O)[C@H](CC=C)CC(=O)N(CCO)Cc1ccccc1,30.2% (active)
9,COc1cc(OC)c(NC(=O)C2CCCN2C(=O)OCc2ccccc2)cc1Cl (centres undefined),2.9% (inactive)
10,O=C1CCCC(O)=C1N=Nc1ccc2ncsc2c1,-0.0778% (inactive)
11,CC1CN(C(=O)c2ccc([N+](=O)[O-])s2)CC(C)O1 (centres undefined),-3.39% (inactive)
12,CCOc1ccc(-n2c(N)c(C(=O)NCC3CCCO3)sc2=S)cc1 (centres undefined),3.4% (inactive)
13,O=C(OCC(=O)N1CCCCCC1)c1ccc(Cl)nc1,0.75% (inactive)
14,O=C(Nc1ccc(Br)cn1)C1CCN(S(=O)(=O)c2cccs2)CC1,-1.41% (inactive)
15,COc1ccc(CCNC(=O)CN2C(=O)COc3ccc(S(=O)(=O)N4CCCC4)cc32)cc1OC,-4.05% (inactive)
16,CC(C)(C)NC(=O)NC(=O)COC(=O)C1c2ccccc2Oc2ccccc21,-4.96% (inactive)
17,COc1cc(OC)cc(-c2c(C#Cc3ccsc3)c3cc(-c4ccc(SC)cc4)ccc3n2C)c1,-8.45% (inactive)
18,COc1ccc(C(=O)n2nc(C)c(Br)c2C)cc1OC,38.4% (active)
19,CCOC(=O)Cn1c(-c2cccnc2Cl)nc2ccccc21,2.13% (inactive)
20,CC1(c2ccccc2)NC(=O)N(CC(=O)N2CC(=O)Nc3ccccc32)C1=O (centres undefined),-0.182% (inactive)
21,O=C(NCc1ccc2c(c1)OCO2)c1c(-c2ccsc2)sc2ccccc12,4.88% (inactive)

row,SMILES,inhibition
1,O=C(Nc1nnc(-c2ccccc2)o1)c1cccc(S(=O)(=O)N2CCOCC2)c1,-1.1% (inactive)
2,N=c1c2c3c(sc2ncn1N)CCCCC3,-7.57% (inactive)
3,COc1cc(NC(=O)CN2C(=O)NC(C)(c3ccc(OC(F)F)cc3)C2=O)cc(OC)c1OC (centres undefined),5.68% (inactive)
4,Cc1cc(NC(=O)CSc2nnc(-c3ccco3)n2N)no1,2.85% (inactive)
5,Cc1ccccc1N/C(SCc1ccc(Cl)cc1)=C(/C#N)C(N)=O,15.5% (inactive)
6,C=CC[C@H](CC(=O)NCCO)C(=O)N[C@@H](COC(=O)[C@@H](CC=C)Cc1ccc(F)cc1)Cc1c[nH]c2ccccc12,9.77% (inactive)
7,Cn1c(N)c(C(=O)COC(=O)c2ccc3ccccc3c2)c(=O)n(C)c1=O,-3.95% (inactive)
8,CCCn1c(=O)c2c(C(F)(F)F)cc(-c3cccs3)nc2n(CCC)c1=O,1.67% (inactive)
9,CCCCCCCCCCOC(=O)Cn1c(COc2ccc(C)cc2)[n+](C)c2ccccc21,36.3% (active)
10,COc1ccc2sc(-c3ccc(S(C)(=O)=O)cc3)c(C#Cc3cncn3C)c2c1,-6.51% (inactive)
11,CCOC(=O)C1CCN(CC(=O)Nc2ccc(OC)c(S(=O)(=O)N3CCCCC3)c2)CC1,4.01% (inactive)
12,CC(C)Cn1c(SCC(=O)Nc2ccc(Cl)cc2F)nc(O)cc1=O,8.68% (inactive)
13,Cc1ccc2nc(-c3ccc(NC(=O)c4cccnc4)cc3)oc2c1,-0.79% (inactive)
14,COc1cc(C2CC(=O)N3CN(Cc4ccccc4)CSC3=C2C#N)ccc1OCc1ccccc1 (centres undefined),33.1% (active)
15,C=CCC[C@@H](Cc1ccc(F)cc1)C(=O)OC[C@H](Cc1c[nH]c2ccccc12)NC(=O)[C@@H](CC=C)CC(=O)N(CCO)Cc1ccccc1,41.9% (active)
16,Fc1cnc(N2CCOCC2)nc1NCc1ccccc1,-0.33% (inactive)
17,COCCCNC(=O)CC1C[C@H](C(=O)N2CCCCC2)[C@@]2(CCc3ccccc3)c3[nH]c4ccccc4c3CCN2C1=O (some centres undefined),-3.31% (inactive)
18,Cc1ccc(C(=O)NNC(=O)CSc2nnc3ccccn23)cc1,-19.4% (inactive)
19,O=C(COc1ccc(F)cc1Br)NCC1COc2ccccc2O1 (centres undefined),-3.53% (inactive)
20,C=CC[C@H](CC(=O)N(CCO)Cc1ccccc1)C(=O)N[C@@H](COC(=O)[C@@H](CC=C)Cc1ccc(F)cc1)Cc1ccccc1,40.9% (active)
21,O=C(OCC(=O)N1CCCCCC1)c1ccc(Br)c(S(=O)(=O)N2CCOCC2)c1,-0.213% (inactive)

row,SMILES,inhibition
1,Cc1cccc(C)c1Nc1nnc(SCC(=O)NCCCN2CCCC2=O)s1,0.701% (inactive)
2,COc1cc(NC(=O)c2[nH]cnc2C(N)=O)cc(C(=O)Nc2cccc(C(F)(F)F)c2)c1,-8.89% (inactive)
3,COCC(C)n1c(SCC(=O)NC2CCCCC2C)nc2ccccc2c1=O (centres undefined),0.838% (inactive)
4,CN1C(=O)[C@H]2[C@@H](/C=C/c3ccccc3)N3C(=O)CN(Cc4ccc(-c5ccccc5)cc4)C(=O)[C@@]3(C)[C@H]2C1=O,6.83% (inactive)
5,C=CC[C@H](CC(=O)OC(C)(C)C)C(=O)OC[C@H]1CCCN1C(=O)[C@H](CC=C)CC(=O)N(CCO)Cc1ccccc1,1.66% (inactive)
6,O=C(NC(=S)NC1CCSC1=O)c1ccccc1F (centres undefined),-7.58% (inactive)
7,CC(C)(C)OC(=O)C[C@@H]1C/C=C\C[C@@H](CC(=O)N[C@H](CO)Cc2ccccc2)C(=O)NC[C@@H](c2ccccc2)OC1=O,-3.9% (inactive)
8,CCNC(=S)N(CCN(CC)CC)Cc1cc2cc3c(cc2[nH]c1=O)OCCO3,-18.5% (inactive)
9,C=CC[C@@H](CC(=O)NCCO)C(=O)N[C@H](C)COC(=O)[C@@H](CC=C)CC(=O)OC(C)(C)C,-0.677% (inactive)
10,COc1ccc(CC(NC(C)=O)C(=O)N2CCN(C(=O)Nc3cccc(Cl)c3)CC2)cc1OC (centres undefined),1.26% (inactive)
11,CCN1N=C(c2ccccc2)CCC1=O,-1.92% (inactive)
12,CC1=CCC2C(=O)N(c3cccc(C(=O)NC(C)c4ccccc4)c3)C(=O)C2C1 (centres undefined),-6.38% (inactive)
13,COC(=O)c1c(CCl)noc1C(=O)NC(C)C,-2.79% (inactive)
14,Fc1ccccc1-c1cc2cc3c(cc2cn1)OCO3,0.895% (inactive)
15,COc1cc(CNC2CCCC2)c(Br)cc1OCc1ccccc1,3.98% (inactive)
16,CCOC(=O)C1=C(CC)Nc2ccccc2N=C1N,5.45% (inactive)
17,CCN(CC)S(=O)(=O)c1ccc2c3c(cccc13)C(=O)S2,3.45% (inactive)
18,O=C(COC(=O)CCCNC(=O)c1ccc(Cl)cc1)Nc1cc(Cl)ccc1Cl,-2.2% (inactive)
19,COc1cc(Cl)c(C)cc1NC(=O)CSc1nnc(CN2CCCC2)o1,-2.25% (inactive)
20,O=C(NCc1ccccc1)C1=C[C@@H](c2ccc(C(F)(F)F)cc2)C[C@@H](OCc2ccc(CO)cc2)O1,21.1% (inactive)
21,C#CCOCCOCCOCCNc1nc(N2CCN(C(=O)CCCCCCCCCCNC(=O)[C@H]([C@@H](C)CC)n3cc(CCCCN=C(N)N)nn3)CC2)nc(N2CCN(C(=O)CCCCCCCCCCNC(=O)[C@H](CO)n3cc(CCCSC)nn3)CC2)n1,65% (active)
